From PubChem BioAssay (Tox21)
Values without a mark were called inactive. Calls come from the whole dose curve.

Target: Acetylcholinesterase (Homo sapiens) (UniProt P22303)
Assay: Acetylcholinesterase (AChE) small molecule antagonists: enzyme-based qHTS assay with human liver microsomes (AID 1347399); note: nearly all actives have a fitted effect of over 60% in size
Conditions: Potency: qHTS inhibition; outcome: qHTS inhibition; series mostly up to 115 µM; activity change, negative = inhibition: at the top concentration
Outline: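 Recombinant human AChE (50 mU/mL in the enzyme mix) and human liver microsomes (0.25 mg/mL final) were preincubated with compound and NADPH (0.25 mg/mL final) for 30 min at 37 C. Acetylthiocholine/DTNB was then added; thiocholine was read colorimetrically after 10 min at room temperature.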
% is set by controls: 0 for no effect and ±100 for the full control effect.

Acetylcholinesterase (Homo sapiens), sequence (P22303 whole entry, looked up): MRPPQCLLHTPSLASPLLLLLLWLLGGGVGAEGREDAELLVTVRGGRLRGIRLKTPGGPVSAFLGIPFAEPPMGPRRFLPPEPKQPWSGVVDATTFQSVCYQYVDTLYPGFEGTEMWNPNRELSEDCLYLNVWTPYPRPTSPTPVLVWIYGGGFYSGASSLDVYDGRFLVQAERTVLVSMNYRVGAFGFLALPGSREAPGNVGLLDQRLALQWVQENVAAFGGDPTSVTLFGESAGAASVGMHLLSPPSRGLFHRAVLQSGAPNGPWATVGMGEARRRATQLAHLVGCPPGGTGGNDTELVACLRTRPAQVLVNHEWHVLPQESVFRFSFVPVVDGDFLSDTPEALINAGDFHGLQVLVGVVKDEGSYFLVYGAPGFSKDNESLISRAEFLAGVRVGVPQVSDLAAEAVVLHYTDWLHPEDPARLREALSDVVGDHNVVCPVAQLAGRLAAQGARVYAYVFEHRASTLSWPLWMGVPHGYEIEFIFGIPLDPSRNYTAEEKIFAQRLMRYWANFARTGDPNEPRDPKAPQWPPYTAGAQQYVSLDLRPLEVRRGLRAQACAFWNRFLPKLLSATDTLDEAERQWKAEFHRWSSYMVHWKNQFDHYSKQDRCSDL

| SMILES | activity change, negative = inhibition |
| --- | --- |
| C=CCN(CC=C)CC=C | -0.462% |
| CO[C@H]1C=CO[C@@]2(C)Oc3c(C)c(O)c4c(O)c(cc(O)c4c3C2=O)NC(=O)/C(C)=C\C=C/[C@H](C)[C@H](O)[C@@H](C)[C@@H](O)[C@@H](C)[C@H](OC(C)=O)[C@@H]1C | -0.808% |
| COC(=O)C1CC(=O)C(C(=O)OC)CC1=O (centres undefined) | -0.962% [at 10.5 µM] |
| CC(CN(C)C)CN1c2ccccc2CCc2ccccc21 (centres undefined) | 0.84% [at 53 µM] |
| C1C[C@@H]2[C@H]3CC[C@H](C3)[C@@H]2C1 | -1.06% |
| O=C(Nc1ccc(Oc2ccc(Cl)cc2)c(Cl)c1)c1cc(I)cc(I)c1O | -0.213% [at 53 µM] |
| Cc1ccc(C(C)OC(=O)C2(C)CCC(C(=O)O)C2(C)C)cc1 (centres undefined) | 0.844% [at 53 µM] |
| C=CCCCCCCCCC(=O)OCCCC | -2.91% |
| O=C1OC(=O)C2C3C=CC(C3)C12 (centres undefined) | 0.216% |
| CCCCN1CCCC1C(=O)Nc1c(C)cc(C)cc1C (centres undefined) | -1.43% [at 53 µM] |
| O=C(Oc1cccc2cccnc12)c1ccccc1 | -3.25% [at 53 µM] |
| O=S(O)(O)=S | 0.162% [at 10.5 µM] |
| CCCCNC1CC(C)(C)NC(C)(C)C1 | -0.389% |
| CCc1ccc(O)c(OC)c1 | 1.45% |
| CC/C=C\CCOC(C)=O | 0.306% |
| CC(=O)Oc1ccc(C(C)=O)cc1 | -1.38% |
| CNCCO | -1.53% |
| Nc1ccc(S(=O)(=O)O)c(N)c1 | 3.66% |
| N#CCN(CC#N)CCN(CC#N)CC#N | -0.306% |
| CCO | -0.324% |

| SMILES | activity change, negative = inhibition |
| --- | --- |
| CC1=C(CC(=O)O)c2cc(F)ccc2/C1=C\c1ccc(S(C)(=O)=O)cc1 | 3.07% [at 53 µM] |
| COC(=O)c1ccc(I)cc1S(=O)(=O)NC(=O)Nc1nc(C)nc(OC)n1 | -0.188% |
| CCCCC(CC)COP(=O)(O)O (centres undefined) | -1.46% |
| CCCCCCCCCC#N | 1.36% |
| COc1ccc(COC=O)cc1 | 0.0166% |
| CCCCCCCCSCc1cc(C)c(O)c(CSCCCCCCCC)c1 | -0.73% |
| CCCCCCCC/C=C\CCCCCCCC(=O)OCCCC | 0.083% [at 23.6 µM] |
| CC1(c2ccccc2)OC(C(=O)O)=CC1=O (centres undefined) | 0.0378% [at 53 µM] |
| CC(C)CCCCOC(=O)c1ccccc1C(=O)OCCCCC(C)C | -0.511% |
| CCOc1ccc(NC(=O)OC(C)C)cc1OCC | 1.45% |
| CC(C)(C)CC(C)(C)c1ccc(OCCO)cc1 | -0.646% |
| CC(C)[N+](C)(C)CC(O)COc1cccc2ccccc12 (centres undefined) | 0% [at 53 µM] |
| CCCCCCCC/C=C/CCCOC(C)=O | -1.99% |
| C=CC1CO1 (centres undefined) | 0.171% |
| CC(C)=CCC/C(C)=C/COC=O | -3.37% |
| CCOC(=O)C(C)(C)C | -1.61% |
| C#C[C@]1(OC(C)=O)CC[C@H]2[C@@H]3CCC4=C/C(=N/O)CC[C@@H]4[C@H]3CC[C@@]21CC | 0.73% [at 53 µM] |
| Cc1cccc(C)c1NC(=O)C(C)N (centres undefined) | -1.17% [at 53 µM] |
| CCCCOCCOC(=O)c1cccnc1 | 2.05% [at 53 µM] |
